The record followed here is PubChem BioAssay (NCI).

About 83,000 compounds went through this panel and 20% of them were active in at least one assay; those are over-represented in the sample as a whole.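 Percent growth is the endpoint: 0 to 100 indicates growth inhibition (40 means 60% inhibition), 0 means no net growth, and negative values indicate cell death.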 Values without a mark were called inactive. Calls of active or inactive are those of the source. The calls were made as follows: active = growth percent below 10; inactive = the rest.

The subject of this assay is MDA-MB-468 breast. As to the kind of experiment: NCI-60 one-dose screen, 48 h (100 = growth as untreated, 0 = no growth, -100 = all killed). Particulars: 10 µM unless noted.
As for `COC(=O)[C@]12CC[C@@H](C)[C@H](C)[C@@H]1C1=CC[C@@H]3[C@@]4(C)C(c5cnco5)=C[C@@](C)(CO)C4=CC[C@@]3(C)[C@]1(C)CC2`, the growth was 17%. In the case of `O=C(COc1ccc(/C=C2\C(=O)Nc3ccc(Cl)cc32)cc1)Nc1ccc(Cl)cc1` it was 87.6%. The result for `COC1(OC)C2(Cl)C(Cl)=C(Cl)C1(Cl)C1COCC12` (stereo not given) reads 87%; that for `CC(C)(C)c1cc(-c2nc3ccc(N4CCN(S(C)(=O)=O)CC4)cc3[nH]2)cc(C(C)(C)C)c1O`, 96.1%; that for `Cc1ccc(CSC(=N)N)cc1C`, 104%. The result for `Nc1cc(F)ccc1NC(=O)c1ccc(NC(=O)C/C=C/c2cccnc2)cc1` reads 40.1%.

For `O=C(Nc1cccc(Cl)c1)c1cc([N+](=O)[O-])ccc1O`, the growth is 31.3%. The result for `CC(C)(C)c1cc(Br)cc(C(C)(C)C)c1O` reads 110%; that for `C/C(=C\C(=N\N=C(N)N)c1ccc(Cl)cc1)c1ccc(Cl)cc1`, -92.9% (active); that for `C=C(C)[C@@H]1CC=C2c3sc(-c4ccc(C)cc4)nc3C[C@@H](C)[C@]2(C)C1`, 108%. The result for `Cc1ccc(C)n1/C=C/n1c(C)ccc1C` reads 95.1%; that for `COc1ccc(/C=c2\c(=O)n(-c3ccccc3)c3nn4c(n23)=NNC42CCCCC2)cc1`, 110%; that for `CN1C(C(=O)Nc2ccccn2)=C(O)c2sc(Cl)cc2S1(=O)=O`, 98.7%. On to `O=C(NNc1nc(N2CCCC2)nc(N2CCCC2)n1)c1ccccc1`, for which the growth was 112%.

As for `CCN1C(=O)N(CC)C2SC(N/N=C/c3cccs3)=NC21` (stereo not given), the growth is 32.4%. The result for `COC(=S)SCN(CSC(=S)OC)c1ccc(Cl)cc1` reads 95.1%. The result for `Cc1cnc(C(=O)NNc2nc3sc4c(c3c(=O)[nH]2)C(C)CCC4)cn1` (stereo not given) reads -10.4% (active); that for `COC(=O)[C@H](C)NC(=O)c1ccc(NC(=O)c2[nH]c(C)c(Cl)c2Cl)c(OCCN)c1`, 107%; that for `Cc1occc1-c1nc2s/c(=C/c3ccc(-c4cc(C(F)(F)F)ccc4Cl)o3)c(=O)n2n1`, 108%. The result for `CC1(C)CC(=O)c2c(nc3ccc(Cl)cc3c2-c2ccccc2)C1` reads 92%; that for `Cc1cc2c(cc1C)Nc1sc(NC(=O)CN3CCN(C)CC3)nc1C(=O)N2`, 105%; that for `Fc1ccc2c(c1)c(-c1nc(-c3c[nH]c4ncccc34)cs1)cn2CCCN1CCOCC1`, 18.3%. For the molecule `CCC/C(=N\NC(N)=O)C(OC)OC`, the growth was 103%. The result for `COC(=O)[C@]12CC[C@@H](C)[C@H](C)[C@@H]1C1=CC[C@@H]3[C@@](C)(CC#N)C4=C(C[C@@]3(C)[C@]1(C)CC2)OC[C@]4(C)C=O` reads -83% (active); that for `CC(C)(O)C#CC#CC(C)(C)O`, 97.7%; that for `COc1ccc(/C=C/C(=O)c2nnn(-c3ccc(Br)cc3)c2C)cc1OC`, 46.9%. The result for `CC/C(=C(/c1ccc(Cl)cc1)c1ccc(OCCN2CCOCC2)cc1)c1ccccc1` reads 91%; that for `O=C(O)c1cn(C2CC2)c2cc(N3CCN(Cc4c(O)ccc5ccccc45)CC3)c(F)cc2c1=O`, 35.1%; that for `Nc1ccc(C2=CC(c3ccc(Cl)cc3)N3C=CSC3=N2)cc1` (stereo not given), -77.1% (active).

In the case of `O=S1SC(c2ccccc2)=NN1c1cc(F)cc(F)c1` (stereo not given), the growth is 44.4%.

Take `Oc1c(Br)cc(Cl)cc1C(c1cc(Cl)cc(Br)c1O)C(Cl)(Cl)Cl`: the growth was -4.05% (active). In the case of `NC(=NCc1ccccc1)C(N=Nc1ccccc1)C(=O)NCc1ccccc1` (stereo not given) it was 55.3%; in that of `O=S(=O)(Oc1ccc(Br)cc1)c1ccc(Cl)cc1`, 105%. In the case of `COc1cc2c(cc1OC(C)=O)C(=O)CCCC2` it was 76.8%; in that of `N#Cc1nc(-c2ccc(F)cc2)oc1S(=O)(=O)N1CCN(c2ccc(F)cc2)CC1`, 86.9%. The result for `Cc1cc(O)ccc1C1=NN(c2ccc(S(C)(=O)=O)cc2)C(=O)CC1` reads 103%; that for `O=C1C2CC3C(CC2C(=O)[N]1[Sn]([c]1ccccc1)([c]1ccccc1)[c]1ccccc1)C1(Cl)C(Cl)=C(Cl)C3(Cl)C1(Cl)Cl` (stereo not given), -83.1% (active). `Cc1nn(-c2ccc(F)cc2)c2ncnc(Oc3ccc(NC(=O)Nc4ccc(Cl)c(C(F)(F)F)c4)cc3)c12`: the growth is 97.8%. In the case of `O=C(CNc1nc2ccccc2s1)Nc1ccc(-c2nc3ccccc3s2)cc1` it was -17.8% (active). The result for `CC1CN(CC(O)c2ccc(Br)cc2)CCO1` (stereo not given) reads 115%.
